From the supplement of paper PMC6555819

tested on: VDR:RXRa (NR concentration 270 nM, RXRa partner concentration 90 nM); assay: PBM binding z-score (relative to random genomic background probes); higher = stronger binding; sequences stand for … in GC…GCGATTGACAGCGTAGAATGAAGG
Method: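 Protein-binding microarray (Agilent 4x180K custom design, double-stranded 60-nt probes: 5' GC cap, 34-nt variable region, 24-nt constant primer region; full probe sequence given). Purified or IVT nuclear receptor:RXRα heterodimers (3:1 NR:RXRα, mostly 270:90 nM) or homodimers were incubated for 1 h in PBS with 2% milk and no ligand, then detected with Alexa488 antibodies. Fluorescence from o1-orientation probes (~5 replicates averaged) was converted to z-scores against 500 random hg19 background probes. Variable regions are seed direct-repeat (DR0–DR5) sites, all their single-nucleotide variants and half-site ablations.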

Row | Sequence | PBM binding z-score
1 | AGTCAAAGTTCACTAGGTTACGTAAGATTCAGCT | 4.71
2 | CCGAGTAGGTTACGAGGGGGTATTCAGTGCGAAT | 2.95
3 | ATCGAAAGGTGGACGAGGTGAGTATACACCGTTT | 0.85
4 | TAGCCTAGGTCATTCAGGGGCCAGTATGGAAAGC | 3.13
5 | CGAACTAGGCCAAAGGACAGTGAAAGGCGACGTA | -0.722
6 | ATCGAATGGTCGTGAGGTGAGTATACAGAAAGGC | -0.0757
7 | GCTGCTAGGTCAACTGATGGTCAGCTAAAGCTCG | 1.47
8 | CCTTACGGGTCACTCAAGGTTATAGCATCGGAGT | 5.32
9 | CGAACTAGGTCACCAGGACAGTAAAGAGGTTGGA | 2.05
10 | ACTCGGAGGACAAACGTCAGAGCTACGCCAGTGA | -0.401
11 | CGTCCAAGGTCAGATAGGTCAGTGAATGCCGAGT | 4.9
12 | ACTCGGAGGGCAAAGGTCAGAGCTACGCCAGTGA | 4.32
13 | TCGAGAAGGTTACGGGGGCATTCAGGGATGAAGA | 4.82
14 | AGTCATAGTTCACTAGGTAACGTAAGATTCAGCT | 1.12
15 | CGAACTAGGTCACCAGGACGGTGAAGAGGTTGGA | 1.77
16 | CGAACTAGGTCAAAGGAAAGTGAAAGGCGACGTA | 0.89
17 | ATATGTAGGTTAGGGTCATTCCGAAAGTAGGGAA | 4.54
18 | CAATCTAGGTCACGAAAGGTCAAAGTCGAATGAC | 6.99
19 | TAGCCTAGGTCATAGGCCAGTATACCACGCGAAC | 1.74
20 | CGAACTAGGTCACCAGGACAGTGTAGAGGTTGGA | 2.17

Row | Sequence | PBM binding z-score
21 | TTACCAAGGTTAAAGGTCGTTGATGCACGCCTTG | 4.55
22 | TCATATAGGTAATAGGTGAAAGTCGGTGTGGTAA | 0.883
23 | CAAAGTAGGTCACGAAAGGTCAAAGTCGAATGAC | 6.82
24 | ATATGTTGGTTAGGGTCATTCAGAAAGTAGGGAA | 4.37
25 | ATATGTAGGTTAAGGGTCATGCAGGTTGGTTCGC | 5.46
26 | ATCGAAAGGTCGTGAAGTGAGTATACAGAAAGGC | 3.26
27 | AATACAGGGTCACTAGGTCAGAGTAGGTACGAAT | 5.25
28 | CCGAGTAGGTTACGCGGGGGCATTCAGTGCGAAT | 5.48
29 | CAAACTAGGTCAAGGTCAAATTCGGTTTGTGCCA | 5.06
30 | TCTTGTTGATCAAAGGTTAAGAAAGCCGAAGCCT | 1.56
31 | CGAACTAGGTCAAAGGACAGTTAAAGGCGACGTA | 1.52
32 | TCTAGCTGGTCAAAGGTCACACACTCGAAATGCG | 5.36
33 | TCGAGCAGGTTACGGGGGCATTCAGGGATGAAGA | 3.86
34 | AATACAGGGTCATTAGGCCAGAGTAGGTACGAAT | 4.61
35 | CCTACTGGGCCGAGGTCATTGATCAGTCAAAGCA | 4.12
36 | CAAAGTAGGTCAAGGTCAAAGTCGGTTTGTGCCA | 5.27
37 | TATACTGGGTCAAAGGCCAGAGTACGAATGTCGA | 2.38
38 | ATCGAAAAGTCGAAGGTGAGTATACCCACCCGAA | -0.47
39 | ATATGTAGGTTACGTCCGGGTCATTCAGGCTATG | 4.14
40 | TCGAGTAGGTTAAGGGGGCATTCAGGGATGAAGA | 3.35
